# Screens: PubChem BioAssay, Sanford-Burnham Center for Chemical Genomics
# Shown are actives, neighbours in structure and some others; about 2.6% of the full set was active somewhere.
# APOBEC3G inh: APOBEC3G DNA deaminase inhibitors, primary screen, biochemical, fluorescence, single-stranded DNA substrate, uHTS | recombinant A3G, ssDNA deamination FAM/TAMRA fluorescence | inhibition, % at 20 µM | actives 0.28% (n = 330,000) | AID 493012, 2011;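 active means inhibition of at least 40% at 20 µM, with no more than 30% in the related APOBEC3A deaminase screen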
# PABP1 MLLE inh: inhibitors of PABP1 MLLE–PAM2 peptide binding, primary screen, biochemical, fluorescence polarization, FITC-PAM2, GST-MLLE; Polyadenylate-binding protein 1 (Homo sapiens), P11940; inhibition, % at 20 µM; actives 0.36% (n = 360,000); AID 588489, 2011; in the data active means inhibition above about 35%, passing the limit was not always enough
# PHOSPHO1 block: PubChem AID 1565; Phosphoethanolamine/phosphocholine phosphatase (Homo sapiens), Q8TCT1; recombinant PHOSPHO1, absorbance phosphatase assay; inhibition, % at 13.3 µM; actives 1.1% (n = 290,000); in the data active means inhibition above about 60%
# PABP polyA inh: PABP poly(A) RNA binding inhibitors, primary screen, biochemical, fluorescence polarization, uHTS; Polyadenylate-binding protein 1 (Homo sapiens), P11940; calls only at 35 µM; actives 1% (n = 290,000); AID 2014, 2009;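 further: calls also rest on retests at 20 µM and on dose response follow-up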
# eIF4H inh: human eIF4H binding inhibitors, primary screen, translation initiation inhibitor project, biochemical, uHTS, fluorescence polarization; eIF4H fluorescence polarization binding assay; Eukaryotic translation initiation factor 4H (Homo sapiens), Q15056; actives 0.94% (n = 290,000); inhibition, % at 35 µM;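 further: calls also rest on retests at 20 µM and on dose response follow-up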
# APOBEC3A inh: APOBEC3A ssDNA deaminase inhibitors, primary screen, selectivity assay for APOBEC3G inhibitor project, biochemical, FAM/TAMRA oligo cleavage fluorescence. actives 0.41% (n = 330,000). DNA dC->dU-editing enzyme APOBEC-3A (Homo sapiens), P31941. inhibition, % at 20 µM. recombinant A3A, FAM/TAMRA ssDNA deamination fluorescence;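 active means at least 40% inhibition at 20 µM here, with at most 30% in a related deaminase screen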
# Target sequence (P31941 whole entry, looked up): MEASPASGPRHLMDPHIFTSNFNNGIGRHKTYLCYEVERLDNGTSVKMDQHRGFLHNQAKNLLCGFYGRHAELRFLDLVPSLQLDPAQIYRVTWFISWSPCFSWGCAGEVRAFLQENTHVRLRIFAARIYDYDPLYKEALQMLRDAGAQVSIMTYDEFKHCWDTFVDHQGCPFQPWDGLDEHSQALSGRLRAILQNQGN
# Numbers stand for hits; – = inactive; ? = inconclusive; · = not tested or not shown; + = active, no number. Unless noted, how the calls were made is not given here.
SMILES,APOBEC3G inh,PABP1 MLLE inh,PHOSPHO1 block,PABP polyA inh,eIF4H inh,APOBEC3A inh
Cc1nnc(N2C(=O)C(O)=C(C(=O)c3ccco3)C2c2ccc(C(C)C)cc2)s1 (stereo unspecified),–,–,–,+,52,–
Cc1ccccc1NC(=O)Cn1c([N+](=O)[O-])cnc1C,–,–,–,–,–,–
Cc1cccc(N(CC(N)=O)C2SC(=O)N(c3ccccc3)C2=O)c1 (stereo unspecified),–,41,–,–,–,–
CC(=O)Nc1ccc(S(=O)(=O)NCC(=O)N2CCN(S(=O)(=O)c3cccs3)CC2)cc1,–,43,·,·,·,–
CC(/C=N/n1c(-c2cccnc2)n[nH]c1=S)=C\c1ccccc1,–,–,–,–,–,–
Cc1ccc(C)c(N2C(=N)S/C(=C\c3ccc(-c4ccccc4C(=O)O)o3)C2=O)c1,·,–,–,–,–,·
CN(c1ccccc1C(=O)NCc1ccco1)S(C)(=O)=O,–,–,–,+,55.0,–
Cn1cc(CN2CCC(n3nccc3NC(=O)Cc3ccccc3)CC2)cn1,–,–,–,–,–,–
COCCNc1nc2nonc2nc1NC(C)c1ccccc1Cl (stereo unspecified),–,–,60,–,–,–
C=CCOc1ccc(C(=O)c2ccccc2)c(OCC(=O)NC2(C#N)CCCC2)c1,–,–,–,–,–,–
O=C(O)CC(Cn1[nH]nnc1=S)c1ccccc1 (stereo unspecified),–,–,94,–,–,–
Cc1cccc2nc(CNC(=O)C3CCC(=O)N(Cc4ccccc4F)C3)cn12 (stereo unspecified),–,–,–,–,–,–
COc1ccccc1CNC(=O)c1cc(-c2ccccc2C)n(CC2CC(c3cccc([N+](=O)[O-])c3)=NO2)n1 (stereo unspecified),–,–,·,·,·,–
O=C1C2C(c3ccccc3)C=CC(c3ccccc3)C2C(=O)N1c1ccncc1 (stereo unspecified),–,–,–,–,–,–
COc1cccc(-n2c(SCC(=O)Nc3nc4ccccc4s3)nc3ccccc3c2=O)c1,–,·,62,–,–,–
COc1ccccc1CNC(=O)COC(=O)Cn1cnc2c1c(=O)n(C)c(=O)n2C,·,–,·,·,·,·
C[C@H](CO)N1C[C@H](C)[C@@H](CN(C)Cc2ccc(Cl)c(Cl)c2)Oc2c(NS(=O)(=O)c3cccs3)cccc2C1=O,–,–,·,·,·,–
CCOc1ccccc1CNC(=O)c1cc2occc2n1C,–,–,–,+,?,–
CC1(C)NC(=O)N(CC(O)CN(c2ccccc2)S(=O)(=O)c2ccccc2[N+](=O)[O-])C1=O (stereo unspecified),–,–,–,–,–,–
N#Cc1c2c(c(=S)n(-c3ccccc3)c1N)CCCC2,–,–,61,?,?,–
CC(=O)NCCn1c(SCC(=O)NC2CCCCC2)nc2ccccc2c1=O,–,–,–,–,–,–
CC1=NN(c2ccc(Cl)cc2)C(=O)C1,–,–,–,–,–,–
CC(=O)Nc1ccc(C(=S)NCC2(N(C)C)CCCCC2)cc1,–,–,–,+,+,–
CCCC(=O)OCC1CN(Cc2ccco2)S(=O)(=O)c2c(F)cccc2O1 (stereo unspecified),·,–,·,·,·,·
O=C(C[n+]1ccccc1)N/N=C/c1ccc(Cl)c(Cl)c1,–,–,–,–,–,–
SMILES,APOBEC3G inh,PABP1 MLLE inh,PHOSPHO1 block,PABP polyA inh,eIF4H inh,APOBEC3A inh
Nc1nnc2cc(Br)ccc2n1,·,75,·,·,·,·
CC1(C(=O)NS(=O)(=O)c2ccccc2C(F)(F)F)CCN1C(=O)COc1ccc(Cl)cc1 (stereo unspecified),·,–,·,·,·,·
COc1ccc(N(C(=O)c2cccnc2)S(=O)(=O)c2ccc(Cl)cc2)cc1,–,–,–,–,–,–
CNc1ccc2c3c(cccc13)C(=O)N(C)C2=O,–,–,–,?,?,–
COC(c1ccccc1)c1nnc(CCC(=O)NC2C3CC4CC(C3)CC2C4)o1 (stereo unspecified),–,–,60,–,–,–
COC(=O)C1=C(C)NC(C)=C(C(=O)OC)C1C(=O)OCc1nnc(-c2ccccc2Cl)o1,–,–,·,·,·,–
O=C1OC(c2ccccc2)(c2cc(Br)ccc2O)c2ccccc21 (stereo unspecified),·,–,·,·,·,·
O=[N+]([O-])c1cc(-c2ccc(C(=S)N3CCOCC3)o2)ccc1Cl,–,–,61,–,–,–
FC(F)(F)c1ccc(-c2nc(=S)[nH][nH]2)cc1,–,–,–,–,–,–
O=C(Cn1sc2ccccc2c1=O)Nc1ccccc1,·,–,·,·,·,·
Cc1cccc(/C=N/n2c(-c3cc(-c4ccccc4)n[nH]3)n[nH]c2=S)c1,–,–,–,–,–,–
O=C(O)CCCN1C(=O)/C(=C\c2ccc(-c3nc4ccccc4s3)o2)SC1=S,–,–,92.7,+,96.1,–
O=C(O)c1ccc(CN2C(=O)c3cccc4c([N+](=O)[O-])ccc(c34)C2=O)cc1,·,51,–,+,81,·
CN1CCN(C2=C(Cl)C(=O)N(CCc3ccccc3)C2=O)CC1,–,51,–,–,?,–
Cc1sc2nc(COC(=O)c3ccc(N4CCCC4)c([N+](=O)[O-])c3)[nH]c(=O)c2c1C,–,–,–,+,?,–
Cc1nc(N)sc1-c1csc(Nc2cccc(C(=O)O)c2)n1,–,–,–,+,85.1,–
CCCCCC(=O)N1C[C@H](n2cc(COC(=O)c3ccccc3)nn2)[C@@H](O)C[C@@H]1c1ccc(OC)cc1,·,–,·,·,·,·
Cc1ccccc1Nc1nc(-c2sc(NC(=O)c3ccco3)nc2C)cs1,–,–,65.6,–,–,–
CN1C=CC(=C[N+](=O)[O-])N(C)C1=O,·,–,·,·,·,·
CCCC(=O)N(c1ccc2oc(=O)sc2c1)S(=O)(=O)c1cccs1,–,–,95,–,–,–
COC(=O)C(C(=O)OC)=C(/C=C/C=C/N(C)C)N(C)C,–,–,–,+,101,–
CCCC(=O)Nc1nc(C)c(-c2csc(Nc3ccccc3OC)n2)s1,–,–,86.5,–,–,–
N#Cc1c(SCc2cccc(Cl)c2)sc(C(=O)c2ccccc2)c1N,–,–,62,–,–,–
Cc1ccc(S(=O)(=O)NCCC(=O)N2CCN(c3cccc(Cl)c3)CC2)cc1C,–,–,–,–,–,–
CCOc1ccccc1N1CCN(CC(O)COC2CCCc3ccccc32)CC1 (stereo unspecified),–,–,–,–,–,–
CN1CCc2c(sc(NC(=O)C3CCCN3S(=O)(=O)c3ccc(Cl)s3)c2C(N)=O)C1 (stereo unspecified),–,–,·,·,·,–
O=C(CCc1ccccc1)NNC(=S)NC(=O)c1ccc(Cl)cc1,–,·,95,–,–,–
Cc1csc(=O)n1CC(=O)OC(C)C(=O)Nc1ccc(N(C)C)cc1 (stereo unspecified),·,–,·,·,·,·
C=CCN1C(=O)/C(=C2/Sc3ccccc3N2CC)SC1=S,–,–,–,–,–,–
COc1cccc(-c2nc(CSCC(=O)NCC3CCCO3)c(C)o2)c1 (stereo unspecified),–,46,–,–,–,–
